Screens: PubChem BioAssay, National Center for Advancing Translational Sciences (NCATS)
LASV entry inh – qHTS for Inhibitors of binding or entry into cells for Lassa Virus; Lassa virus pseudotype entry inhibition, cell reporter; Potency, µM (highest dose often 37.9 µM), inactives show top-dose activity change, negative = inhibition, hits mostly inhibitors; 300,000 compounds, 1.2% hits; AID 540256, 2011; calls by dose curve; tested in HEK293 cells; further: potency means the concentration at half of the fitted maximal effect; on the % scale 0 is the no-effect control and ±100 the full control effect; nearly all actives have a fitted effect of over 50% in size
Vaccinia Venus – qHTS for Stage-Specific Inhibitors of Vaccinia Orthopoxvirus: Venus Reporter Primary qHTS; Vaccinia virus Venus reporter expression, fluorescence; 330,000 compounds, 0.46% hits; Potency, µM (doses to about 36.5 µM), for the others: top-dose activity change, negative = inhibition, hits mostly inhibitors; calls by dose curve; tested in A549 cells; further: potency means the concentration at half of the fitted maximal effect; on the % scale 0 is the no-effect control and ±100 the full control effect; nearly all actives have a fitted effect of over 30% in size
Marburg entry inh – qHTS for inhibitors of binding or entry into cells for Marburg Virus | Marburg virus pseudotyped entry inhibition, cell reporter | Potency, µM (titrated, usually from 37.8 µM), for inactives: at the top dose activity change, negative = inhibition, actives largely listed as inhibitors | 300,000 compounds, 1.8% hits; calls by dose curve; tested in HEK293 cells; further: potency means the concentration at half of the fitted maximal effect; on the % scale 0 is the no-effect control and ±100 the full control effect
CHX counter – Cycloheximide Counterscreen for Small Molecule Inhibitors of Shiga Toxin. cell reporter, cycloheximide protein synthesis inhibition counterscreen. max response, %. 300,000 compounds, 12% hits. AID 2314, 2010; in the data active means max response mostly above about 13%, no sharp cut-off; inactive means mostly below about 14%; further: read at 38.3 µM for the half of the compounds with a filed dose; 0% is about no effect
Shiga toxin inh – A qHTS for Small Molecule Inhibitors of Shiga Toxin; inhibition, % at 38.7 µM; Vero cells, Shiga toxin protein synthesis inhibition reporter; AID 2315, 2010; 290,000 compounds, 9.2% hits; in the data active means inhibition mostly above about 28%, no sharp cut-off; inactive means mostly below about 43%; further: 0% is about no effect
VACV mCherry inh – qHTS for Stage-Specific Inhibitors of Vaccinia Orthopoxvirus: mCherry Reporter Primary qHTS; 310,000 compounds, 0.63% hits; Vaccinia virus mCherry reporter infection, fluorescence; Potency, µM (titrated, usually from 36.5 µM), for inactives: at the top dose activity change, negative = inhibition, usual class: inhibitors; calls by dose curve; tested in A549 cells; further: potency means the concentration at half of the fitted maximal effect; on the % scale 0 is the no-effect control and ±100 the full control effect; nearly all actives have a fitted effect of over 35% in size
Numbers without * were called inactive; i = inactive; ? = inconclusive; nt = not tested or not shown; + = active, no number; [ ] = dose if it differs, or a comment. This excerpt belongs to a sample that is enriched for hits.

SMILES	LASV entry inh	Vaccinia Venus	Marburg entry inh	CHX counter	Shiga toxin inh	VACV mCherry inh
Cc1oc(-c2cccc(Br)c2)nc1Cn1c(SCc2cccc(F)c2)nc2cccnc21	9%[46.1 µM]	-8%	nt	nt	nt	-4%
Nc1c(C(=O)Nc2ccc(F)cc2)sc(=S)n1-c1ccccc1F	?	-10%	?	29*	60*	-10%
Cn1c(C(=O)Nc2ccc3c(c2)OCO3)cc2sccc21	-2%	-14%	0%	39	92*	-22%
COc1ccc(CCN2CC(C(=O)N3CCC(OC)CC3)CCC2=O)cc1 (stereo unspecified)	1%	-3%	25%	-3	-9	i
O=C(NCCc1cccs1)c1cccs1	12%	4%	-17%[46.1 µM]	50*	91*	2%
Cc1ccc(CNc2ncnc3sc(C(=O)N4CCCCC4c4cccnc4)c(C)c23)o1 (stereo unspecified)	nt	-11%	nt	nt	nt	-13%
CCC(=O)Nc1ccc(-c2nc3ccccc3c(=O)o2)cc1	?	5%	-33%[46.1 µM]	28*	79*	13%
COc1ccc(C(=O)Nc2ccc3nc(C)c(C)nc3c2)cc1	nt	nt	nt	39*	129*	nt
Cc1ccc(CCC(=O)Nc2ccc(Cl)cc2)o1	-4%[46.1 µM]	-13%	2%[46.1 µM]	18*	nt	i
CC(C)c1ccccc1OCC(=O)Nc1ccccc1C(=O)N1CCOCC1	-18%	-14%	-8%	-3	-6	-4%
Cc1cc2c(cc1C)N(CC(=O)N1CCCC1)C(=O)CC(c1ccccc1)=N2	?	1%	-4%	33*	56*	-12%
N#Cc1ccccc1COC(=O)c1cc(=O)c2ccccc2o1	17%[46.1 µM]	-3%	3%[46.1 µM]	8	46	-17%
COc1ccccc1NC(=O)C1CC(=O)OC1c1ccccc1 (stereo unspecified)	5%	-11%	?	-6	-6	nt
CCS(=O)(=O)N1Cc2ccccc2CC1C(=O)Nc1ncc(C)s1 (stereo unspecified)	18%	nt	3%	40*	108*	nt
Cc1ccc(CN2C(=O)N/C(=C\c3ccc(N4CCOCC4)cc3)C2=O)cc1	0.046µM*	?	8%	-3	-7	?
CCCc1cc(=O)n2c(nc3ccccc32)[nH]1	-20%	?	9%	18*	37	nt
CC1(C(=O)NS(=O)(=O)c2cccc(OC(F)F)c2)CCN1C(=O)c1ccccc1CCc1ccccc1 (stereo unspecified)	nt	-5%	nt	nt	nt	23%
c1ccc(CCNc2ccccc2)cc1	nt	nt	nt	21*	31	nt
COc1cc2c(cc1NC(=O)c1ccccc1-c1ccccc1C(=O)O)-c1ccccc1C2	nt	-18%	nt	nt	nt	i
COc1ccc(C(=O)CSc2nc(C)cc(C)n2)cc1C	nt	nt	nt	6	12	nt
Cc1ccc(NC(=O)CCSc2nnc(C)s2)cc1	20%	nt	1%	8	21	nt
COc1cc(NC(=O)CN2CCCN(S(=O)(=O)c3ccc(F)cc3)CC2)cc(OC)c1	-2%[46.1 µM]	-2%	0%[46.1 µM]	nt	nt	-14%
Cc1cc(S(=O)(=O)N2CCOCC2)ccc1OCC(=O)NCC1CCCO1 (stereo unspecified)	?	-10%	3%[46.1 µM]	1	-3	-24%
Cc1ccc(NC(=O)c2ccn(C)n2)c(Br)c1	?	-6%	?	81*	163*	i
CCN(CC)S(=O)(=O)c1cc(NC(=O)c2ccccc2OCc2c(C)noc2C)ccc1C	11µM*	-15%	?	nt	nt	-2%
SMILES	LASV entry inh	Vaccinia Venus	Marburg entry inh	CHX counter	Shiga toxin inh	VACV mCherry inh
CCOc1cc(/C=C(\C#N)C(=O)Nc2ccccn2)ccc1O	10%[46.1 µM]	4%	?	13*	44	i
CCOc1ccc2nc(Cl)c(C3CC(c4ccco4)=NN3S(=O)(=O)c3ccccc3)cc2c1 (stereo unspecified)	2%	-8%	?	-2	+	-11%
Cc1cc(=O)n(Cc2ccc(F)cc2Cl)c2c1c(C)nn2-c1ccccc1	-12%[46.1 µM]	9%	nt	nt	nt	-6%
Cc1ccc(S(=O)(=O)N(C)C)cc1NC(=O)COC(=O)/C=C/c1ccc2c(c1)OCO2	-12%[46.1 µM]	-19%	?	17*	40	-22%
COc1ccccc1CN1CCOc2ccc(CN3CCC(Oc4cccnc4)CC3)cc2C1	nt	2%	nt	nt	nt	-20%
CCOC(=O)c1ccc(N=C2C(=S)N(c3ccc(C(=O)OCC)cc3)C(=N)N2/N=C/c2ccccc2)cc1	-5%	nt	30%	12	33*	nt
CC1(C)CC(=O)c2sc(NS(=O)(=O)Cc3ccccc3)nc2C1	26%	nt	12%	27*	41*	nt
O=C(NCc1ccco1)c1ccc(Cl)c(S(=O)(=O)N2CCc3ccccc32)c1	?	-23%	?	17*	12	?
COC(=O)C1CCCCN1Cc1ccc2c(c1)CN(Cc1cnn(-c3ccccc3)c1)CCO2 (stereo unspecified)	nt	-6%	nt	nt	nt	-7%
O=C(NCC(F)(F)F)c1ccc2sc([C@@H]3O[C@H](CO)[C@H](O)[C@H](O)[C@H]3O)nc2c1	nt	7%	nt	nt	nt	6%
Cc1sc(NC(=O)Nc2ccccc2)c(C(N)=O)c1C	-15%[46.1 µM]	-28%	-29%[46.1 µM]	43*	72*	-27%
N#Cc1ccccc1CSc1nc2ccsc2c(=O)n1Cc1ccccn1	?	-20%	?	18*	-3	-24%
O=C(Nc1ccc(N2CCOCC2)nc1)c1ccc(C(F)(F)F)cc1	?	-29%	9%[46.1 µM]	10	3	-30%
Cc1coc2cc3oc(=O)c(CCC(=O)NCCCN4CCOCC4)c(C)c3cc12	nt	-1%	nt	-1	4	-3%
COC(=O)CC=C1c2ccc(F)cc2[C@@H](OC)[C@@H]1C	?	nt	-11%[14.2 µM]	nt	nt	nt
CCCCSc1nc(C)c(C(C)=O)cc1C#N	19%	-23%	5%	32*	79*	nt
CC(C)(C)c1ccc(OCC(=O)Nc2ccc(-c3nc4cccnc4o3)cc2)cc1	15%	-13%	29%	9	12	nt
Cc1cccnc1CCNC(=O)CCc1nnc(CCc2ccccc2)o1	-4%	-5%	19%[46.1 µM]	9	7	i
Cc1ccc(C(=O)N2CCN(c3ccccc3O)CC2)cc1S(=O)(=O)N1CCCCC1	7%	?	-3%	nt	nt	-14%
N=c1n(CCN2CCCCC2)c2ccccc2n1CC(O)c1ccc(Cl)c(Cl)c1 (stereo unspecified)	?	11µM*	5.8µM*	-9	-12	?
COc1ccc(N(C(=O)CNC(=O)c2ccco2)C(C(=O)NCC2CCCO2)c2ccc(OC)c(OC)c2)cc1 (stereo unspecified)	-15%	-10%	?	0	10	-3%
O=C(O)c1ccc(S(=O)(=O)N2CCC3(CC2)CC(=O)c2ccccc2O3)cc1	8%	-5%	?	nt	nt	-14%
C#CCNC(=O)c1cc2sccc2n1C	nt	7%	nt	13	-18	-1%
Cc1ccc(Nc2nc(Cl)c(C=O)s2)cc1Cl	nt	12%	?	23*	25	-1%
Cc1ccc(SC[C@H](c2ccccc2)N2CCN(C)CCC2=O)cc1	nt	-9%	nt	44*	97*	-5%
